From PubChem BioAssay (NCI)
Values joined by “and” are separate entries in the source; they are usually repeats but may differ in a detail not shown here. Identical values can stand only once. This is part of a sample that, as a whole, favours compounds with a hit. Of some 83,000 tested, about 20% had one in any assay.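 How to read the values: 0–100, growth inhibition (40 = 60% inhibited); 0, no net growth; -100 to 0, cell death (-40 = 40% of starting cells died; -100 = all dead).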 Active and inactive are the calls of the source. The calls were made as follows: active = growth percent below 10; inactive = the rest.

tested on: MDA-MB-468 breast; assay: NCI-60 one-dose screen, 48 h (100 = growth as untreated, 0 = no growth, -100 = all killed); conditions: 10 µM unless noted

Compound | growth
CCOC(=O)c1ccc(N(CCC(=O)O)C(C)=O)cc1 | 99.9% (inactive)
O=[N+]([O-])c1ccc(Sc2nc(Cl)nc(NC3CCCC3)n2)cc1 | -46.5% [100 µM] (active)
CC(C)COCC(CN(Cc1ccccc1)c1ccccc1)N1CCCC1 (stereo not given) | 32.7% (inactive)
CCOC(=O)c1ccc(NC(=O)c2nc(-c3cc(OC)c(OC)c(OC)c3)n(-c3ccc(Cl)cc3)n2)cc1 | 107% (inactive)
CC(=O)OC1CC2C(C)(C)OC3CC(=O)OCC32C2CCC3(C)C(=CCC3c3ccoc3)C12C (stereo not given) | 39.1% (inactive)
Cc1nn(-c2ccccc2)c2c1C(c1ccc([N+](=O)[O-])cc1)C(C#N)=C(N)O2 (stereo not given) | 108% (inactive)
CNC(=O)c1cc(Oc2ccc3nc(NC(=O)c4cc(N5CCOCC5)cc(C(F)(F)F)c4)sc3c2)ccn1 | 63.7% (inactive)
CCN(CC)c1ccc(CN(CC(=O)c2ccc(Cl)c(Cl)c2)Cc2ccccc2)cc1 | 91.9% (inactive)
Nc1nc(N)c2c(n1)NC(c1cccc(Nc3ccnc4cc(C(F)(F)F)ccc34)c1)CC(c1ccc(Br)cc1)=N2 (stereo not given) | 41.9% (inactive)
Clc1cc(Cl)cc(Nc2ccc3c(OCCCN4CCOCC4)cccc3n2)c1 | 20.6% (inactive)
Cc1cc2c(C(=O)NCC#N)cccc2n1-c1nc2c(c(NCc3ccccc3)n1)CCCC2 | -52.5% (active)
CCCCCCCCCCCCc1ccc([N+](CC)(CC)CC)cc1 | -5.49% (active)
COc1ccc(C2c3cccn3-c3ccccc3N2C(C)=O)cc1 (stereo not given) | 93.9% (inactive)
O=c1[nH]c(CN2CCN(c3ccccc3)CC2)nc2c(Br)cc(Br)cc12 | 114% (inactive)
COc1ccc(-c2nc(-c3nc4ccc(Cl)cc4[nH]3)c3ccccn23)cc1 | 61.5% (inactive)
Cc1ccc(Nc2cc(Cl)c([N+](=O)[O-])cc2[N+](=O)[O-])cc1 | -65.8% (active)
CCN(CC)CCOc1nc2cc(OC)c(OC)cc2c2c1-c1ccc(OC)cc1C2=O | 84% (inactive)
NC(=S)N/N=C/c1ccc(OC(=O)COc2ccccc2)cn1 | 29.7% (inactive)
O=CN/N=C/c1ccc(Cl)c([N+](=O)[O-])c1 | -11.6% (active)
CN1CCN(Cc2ccc(NC(=O)c3cncc(C#Cc4cnc5ccc(N6CCOCC6)nn45)c3)cc2C(F)(F)F)CC1 | -70.8% (active)

Compound | growth
CN1CC[C@@H](c2c(O)cc(O)c3c(=O)cc(-c4ccccc4Cl)oc23)[C@@H]1CO | -44.2% (active)
CC1=NN(c2ccc(S(=O)(=O)O)cc2Cl)C(=O)C1 | 107% (inactive)
CCN(CCO)CCC(=O)c1ccc([N+](=O)[O-])cc1 | 98.1% (inactive)
CC(C)(C)n1cc(-c2ccnc(NCCCNS(=O)(=O)c3ccc(F)cc3)c2)c(-c2cccc(F)c2)n1 | 53.2% (inactive)
COc1cc(C)ccc1Oc1nc(Nc2ccc(N3CCOCC3)cc2)ncc1N=Cc1cc(C(F)(F)F)cc(C(F)(F)F)c1 | 71% (inactive)
O=C(Cn1nnc([N+](=O)[O-])n1)c1ccccc1 | 99.2% (inactive)
CN(C)CCCn1c(=O)c2cc([N+](=O)[O-])ccc2c2cnc3[nH]ccc3c21 | 81.3% (inactive)
Cc1nc(Nc2ncc(C(=O)Nc3c(C)cccc3Cl)s2)cc(N2CCN(CCO)CC2)n1 | -4.35% (active) and -2.22% (active)
C[n+]1c(/C=C/c2c(O)ccc3ccccc23)ccc2ccccc21 | -16.1% (active)
Nc1c(C(=O)Nc2ccccc2)sc2nc3c(cc12)C(O)CCC3 (stereo not given) | 51.6% (inactive)
Nc1nc(N)c2c(n1)NC(c1ccc(Cl)cc1)CC(c1ccc(Nc3nc(NCCO)nc(Nc4ccc(Cl)cc4)n3)cc1)=N2 (stereo not given) | -29% (active)
CCN1CCN(C(=O)[C@]23CCC(C)(C)C[C@@H]2C2=CC[C@@H]4[C@@]5(C)CCC(=O)C(C)(C)[C@@H]5CC[C@@]4(C)[C@]2(C)CC3)CC1 | 30.5% (inactive)
COc1ccc(NC(=O)c2sc3nc(C)c(C(C)=O)cc3c2N)cc1 | 91.8% (inactive)
O=C1/C(=C/c2ccc(O)cc2)COc2ccc(O)cc21 | 100% (inactive)
O=C(/C=C/c1cc2ccccc2[nH]c1=O)/C=C/c1cc2ccccc2[nH]c1=O | -31.7% (active)
CN1CCN(c2ccc(-c3ccc4ncc(C#N)c(Nc5ccc(F)c(Cl)c5)c4c3)cc2)CC1 | 1.52% (active)
O=C(CNc1nc2ccccc2s1)Nc1ccc(-c2nc3ccccc3s2)cc1 | -17.8% (active)
CN(C)c1ccc(/C=C2\Cc3c(F)ccc(Br)c3C2=O)cc1 | -29.4% (active)
COc1cc(CSc2nc3ccc(Cl)cc3c(=O)n2Cc2ccccc2)cc(OC)c1OC | -13.1% (active)
O=C(NCCCNc1cc(-c2cn(-c3ccccc3)nc2-c2cccc(O)c2)ccn1)Nc1cc(C(F)(F)F)cc(C(F)(F)F)c1 | 70.4% (inactive)
